An excerpt weighted towards active compounds, which were near 7% of everything screened.
ATXN viability: cell viability loss in ATXN counter-screen. S2 cells (HEK-293 line with an ATXN2-luciferase reporter) viability, CellTiter-Fluor protease fluorescence, 24 h. Potency, µM (highest dose often 56.7 µM), actives largely listed as cytotoxic. 400,000 tested, 0.49% active. AID 651635; note: nearly all actives have a fitted effect of over 40% in size
IL1B secr inh: inflammasome signaling inhibition, IL-1 beta readout | THP-1 LPS/ATP IL-1B secretion, AlphaLISA, 16 h; hits give low values | activity change, % at 57.5 µM | 360,000 tested, 4.7% active; in the data active = activity change below about -50%; inconclusive = mostly about -30% to -49%
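THP-1 cells pretreated 1 hr with compounds (up to 57.5 uM final), then stimulated with LPS (250 ng/mL final) plus ATP (1.25 mM final); secreted IL-1B measured by AlphaLISA after 16 hr, decreased signal indicating inhibition.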
D3 ag: agonists of human D3 dopamine receptor. P35462. D3R DiscoveRx beta-arrestin cells, luminescence, 90 min. max activation, %. 410,000 tested, 0.58% active. AID 652048; in the data active = max activation above about 30%
Target sequence (P35462 whole entry, looked up): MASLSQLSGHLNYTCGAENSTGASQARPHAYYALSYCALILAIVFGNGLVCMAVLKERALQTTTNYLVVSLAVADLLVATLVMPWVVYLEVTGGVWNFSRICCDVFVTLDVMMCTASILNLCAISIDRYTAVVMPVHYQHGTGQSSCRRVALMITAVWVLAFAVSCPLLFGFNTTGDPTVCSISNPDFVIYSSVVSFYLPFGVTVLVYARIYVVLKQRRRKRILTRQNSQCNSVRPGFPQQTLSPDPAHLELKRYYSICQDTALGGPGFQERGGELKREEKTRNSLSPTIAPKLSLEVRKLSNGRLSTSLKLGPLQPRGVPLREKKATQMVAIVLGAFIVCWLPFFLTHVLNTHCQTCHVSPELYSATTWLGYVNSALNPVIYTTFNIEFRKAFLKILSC
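Agonist mode: compounds and dopamine controls were applied to plated cells for 90 min at 37 degrees C after an overnight attachment at 1500 cells/well. Luminescent read-out followed 30 - 60 minutes at room temperature with DiscoveRx detection reagent.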
Integrin act MD: activators of alpha7 integrin expression for muscular dystrophy; Potency, µM (highest dose often 38.3 µM), actives largely listed as activators; alpha7betagal myoblasts, beta-gal FDG fluorescence, 48 h; 350,000 tested, 0.064% active; AID 624291; note: nearly all actives have a fitted effect of over 60% in size
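Alpha7betagal+/- myoblasts (passage 13) were plated 16-24 hr, then exposed to compounds (1:260 dilution of DMSO stock) for 48 hours at 37C. After MPER lysis, β-galactosidase reporter activity was read as FDG fluorescence (ex 480/em 540) after 30 minutes.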
ATXN2 expr inh: inhibitors of ATXN2 expression | HEK-293 ATXN2-luciferase reporter, luminescence, 24 h | 360,000 tested, 0.72% active | Potency, µM (series often up to 57 µM), usual class: inhibitors | AID 1745845; note: nearly all actives have a fitted effect of over 55% in size
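ATXN2-luciferase reporter cells (luciferase flanked by upstream and downstream ATXN2 gene portions) were treated 24 h at 37 °C with compounds at up to 57 uM. SteadyGlo luminescence gave expression; GF-AFC fluorescence gave viability.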
DRD3 antagonist: blocks the human D3 dopamine receptor; D3R cells, DiscoveRx beta-arrestin luminescence, antagonist mode; hits give low values; P35462; 360,000 tested, 2.5% active; max response, negative = inhibition, %; AID 652054; in the data active = max response below about -50%; inconclusive = no clear call, values can overlap the other calls
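Cells plated overnight at 1500 cells/well, then exposed to library compounds with dopamine controls for 90 minutes at 37 degrees C. DiscoveRx reagent added for 30–60 minutes at room temperature; luminescence read, quantitative HTS format.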
A number is an active result. Unless noted, calls come from the whole dose curve; as a rule, active = well fitted curve in the direction sought with a large enough effect; inconclusive = small, poorly fitted or top-dose-only effect, or another doubt; inactive = no such curve, though single readings can be large; an effect the other way counts as inactive or inconclusive.

`O=C(CN1CCC(C(=O)c2ccc(F)cc2)CC1)NCc1ccccc1F` gave ATXN viability inactive, IL1B secr inh inactive, D3 ag inactive, Integrin act MD inactive, ATXN2 expr inh inactive and DRD3 antagonist -79.
`Cn1c(CN2CCCC2)c(C#N)c2ccccc21` gave ATXN viability inconclusive, IL1B secr inh inactive, D3 ag inactive, Integrin act MD inactive and DRD3 antagonist -86.0.
COc1cc(C#Cc2c(-c3cncn3C)n(C)c3ccc(-c4ccc(OC)c(OC)c4)cc23)cc(OC)c1 was read as ATXN viability inactive, IL1B secr inh inactive, D3 ag 70.3, Integrin act MD inactive, ATXN2 expr inh inconclusive and DRD3 antagonist inactive.
For O=C(Nc1nc2ccccc2[nH]1)C1CCCC1 the results were ATXN viability inactive, IL1B secr inh inconclusive, D3 ag inactive, Integrin act MD inactive, ATXN2 expr inh inactive and DRD3 antagonist inactive.
`CN1CCN(c2ccccc2NC(=O)c2ccc(N3CCOCC3)c([N+](=O)[O-])c2)CC1` gave ATXN viability inconclusive, IL1B secr inh -56, D3 ag inactive, Integrin act MD inactive, ATXN2 expr inh inactive and DRD3 antagonist inactive.
Screening COc1ccc(C)cc1NC(=O)c1cc(S(=O)(=O)N2CCC(C)CC2)ccc1F returned ATXN viability inconclusive, D3 ag inactive and ATXN2 expr inh inactive.
CCOc1ccccc1NC(=O)CSc1ccccc1 was read as ATXN viability inactive, IL1B secr inh inactive, D3 ag inactive, Integrin act MD inactive, ATXN2 expr inh inactive and DRD3 antagonist inactive.
Screening N#CC1=C(SCC(=O)c2ccc(Cl)cc2)NC2=C(C(=O)CCC2)C1c1ccco1 (centres undefined) returned ATXN viability inactive, IL1B secr inh -88, D3 ag inactive, Integrin act MD inactive, ATXN2 expr inh inactive and DRD3 antagonist inconclusive.
CCOc1ccc(-c2nnn(CC(=O)Nc3cc(OC)cc(OC)c3)n2)cc1OCC was read as ATXN viability inactive, IL1B secr inh inactive, D3 ag inactive, Integrin act MD inactive, ATXN2 expr inh inactive and DRD3 antagonist inactive.
`O=C1/C(=C/c2ccccc2[N+](=O)[O-])COc2ccccc21` gave ATXN viability 24µM, IL1B secr inh -104, D3 ag inactive, Integrin act MD inactive, ATXN2 expr inh 21µM and DRD3 antagonist -71.
For CCC1C2CN(C(C)=O)CC=C2C(C#N)=C(N)C1(C#N)C#N (centres undefined) the results were ATXN viability inactive, IL1B secr inh inactive, D3 ag inactive, Integrin act MD inactive, ATXN2 expr inh inactive and DRD3 antagonist inconclusive.
CCCOc1ccc(N2C(=O)CC(NCC(=O)OCC)C2=O)cc1 (centres undefined) was read as ATXN viability inactive, IL1B secr inh inactive, D3 ag inactive, Integrin act MD inactive, ATXN2 expr inh inactive and DRD3 antagonist inconclusive.
`N#CC(=Cc1ccc(O)c(O)c1)C(=O)NCc1ccccc1` gave ATXN2 expr inh inactive.
`FC(F)(F)c1cccc(/C=N/NC(=S)NC2CCCCC2)c1` gave ATXN viability inactive, IL1B secr inh -59.6, D3 ag inactive, Integrin act MD inactive, ATXN2 expr inh inconclusive and DRD3 antagonist inactive.
Screening COc1ccc(CN2CCN(C(=O)CC(C)C)CC2)c(OC)c1OC returned ATXN viability inactive, IL1B secr inh inactive, D3 ag inactive, Integrin act MD inactive, ATXN2 expr inh inactive and DRD3 antagonist inactive.
Screening O=S(=O)(Nc1ccc2c(c1)nc1n2CCN(Cc2ccccc2)C1)c1ccccc1 returned ATXN viability inactive, IL1B secr inh inactive, D3 ag inactive, Integrin act MD inactive, ATXN2 expr inh inactive and DRD3 antagonist inconclusive.
For O=C1Cc2c([nH]c3ccc(Br)cc23)-c2ccccc2N1 the results were ATXN viability inconclusive, IL1B secr inh -97, D3 ag inactive, Integrin act MD inactive, ATXN2 expr inh inactive and DRD3 antagonist inactive.
CC1=C(C)/C(=N\OS(=O)(=O)c2ccc(C)cc2)C=CC1=O was read as ATXN viability 8.9µM, IL1B secr inh -103, D3 ag inactive, Integrin act MD inactive, ATXN2 expr inh inconclusive and DRD3 antagonist -104.
For CCCCn1cc(S(=O)(=O)c2ccc(Cl)cc2)c(=O)c2cc(F)c(N3CCCCC3)cc21 the results were D3 ag inactive.

Source: PubChem BioAssay
